# Assay results published in PubChem BioAssay AID449764 (Southern Research Specialized Biocontainment Screening …, 2010).
# In all, about 2,300 compounds went through this assay and about 1,700 (74%) were called active. How the calls were made is not given here. So high a share suggests a set chosen from earlier hits. The list shows a part of the results. Entries with a potency or affinity are not part of this list.
# Test: Confirmatory growth inhibition assay, Mycobacterium tuberculosis H37Rv, absence of glycerol (AID 449764);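 further: growth read after 7 days of incubation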
# Details: no glycerol; series mostly up to 100 µM; inhibition: at the top concentration
row,Compound,inhibition
1,C/C(=N\NC(=O)CC(C)C)c1c(C(F)(F)F)[nH]n(-c2nc3ccccc3s2)c1=O,10.1% (inactive)
2,Oc1cccc(-c2nc3ccccc3s2)c1,5.57% (inactive)
3,Cc1ccc(NC(=O)CNCc2cccs2)cc1Br,7.81% (inactive)
4,COC(=O)c1ccc(N/C(C)=C/C(=O)c2ccc(C)o2)cc1,-5.59% (inactive)
5,O=C(c1cccc([N+](=O)[O-])c1)N1CCN(c2ccc(N3CCOCC3)nn2)CC1,-4% (inactive)
6,S=c1[nH]c2ccc3ccccc3c2[nH]1,2.34% (inactive)
7,Oc1ccccc1C=NC1=NN(c2cccc(C(F)(F)F)c2)CC1,9.07% (inactive)
8,CCCCCCc1ccc(N2C[C@H](C)[C@@H](CC(=O)NCc3ccccc3)C2=O)cc1,4.93% (inactive)
9,O=Cc1ccc(-c2ccc(Cl)cc2Cl)[nH]1,1.82% (inactive)
10,O=C(Nc1ccc(-c2noc(CCc3ccccc3)n2)cc1)c1cccnc1,15.6% (inactive)
11,CNC(=O)c1csc(-c2ccc(Cl)cc2)n1,-10.9% (inactive)
12,CN1C(=O)c2cccc3c(Br)ccc(c23)C1=O,12.8% (inactive)
13,O=C(C1CC(=O)N(c2ccc3c(c2)OCCO3)C1)N1CCN(c2cccc(C(F)(F)F)c2)CC1 (stereo not drawn),-5.7% (inactive)
14,CO/N=C\CC(=O)Nc1ccc(Oc2ccccc2)cc1,-1.66% (inactive)
15,COc1ccc(-c2cc(C(=O)N(C)CC(=O)Nc3cccc(F)c3)c3ccccc3n2)cc1,-7.46% (inactive)
16,CCc1ccc(NC(=O)c2ccc(C3SCC(=O)N3CCc3ccccc3)cc2)cc1 (stereo not drawn),18.5% (inactive)
17,COc1cc(/C=N/N2CCOCC2)ccc1OCc1ccc(Cl)cc1,7.51% (inactive)
18,CC(C)OC(=O)c1ccc(N)cc1,0.17% (inactive)
19,CC(=O)Oc1ccc2occ(C(=O)c3cccs3)c2c1,-6.49% (inactive)
20,CCCC1CCC(C(=O)Nn2c(C)nc3ccccc3c2=O)CC1 (stereo not drawn),-9.95% (inactive)
21,CCOC(=O)c1cc(CC)sc1NC(=O)c1cc(OCC)c(OCC)c(OCC)c1,0.67% (inactive)
22,Nc1nc2ccccc2n1/N=C/c1ccc(Br)cc1,-0.83% (inactive)

row,Compound,inhibition
1,CCOc1cc(C2NN=C(c3ccc(C)cc3)S2)ccc1O (stereo not drawn),9.69% (inactive)
2,CC(=O)c1ccc(NC(=O)COC(=O)c2c3c(nc4ccccc24)/C(=C\c2cccs2)CCC3)cc1,4.09% (inactive)
3,CC(/C=C/C=C/c1ccccc1)=N\NC(=O)c1cccnc1,-10.2% (inactive)
4,Cc1ccc(-c2cn3cccnc3n2)cc1NC(=O)c1ccc(Br)o1,2.75% (inactive)
5,CCNc1nc(NCC)n2c(SC(C(=O)Nc3cc(C)ccc3C)c3ccccc3)nnc2n1 (stereo not drawn),-4.86% (inactive)
6,Clc1nc2c(-c3ccccc3)nnn2c2ccccc12,1.59% (inactive)
7,CCCCc1ccc(NC(=O)CSC2=NN3CCCC(=O)N=C3S2)cc1,16% (inactive)
8,COc1ccccc1/C=C/C1=NC(=C\C=C/c2ccccc2)/C(=O)O1,1.32% (inactive)
9,Cc1ccc(-c2nnc(C)c(N3CCCC3)n2)cc1,21.2% (inactive)
10,CC(OC(=O)CCN=C1NS(=O)(=O)c2ccccc21)C(=O)Nc1ccc(F)c(F)c1F (stereo not drawn),-29.2% (inactive)
11,COc1cc(NC(=O)c2ccc(C(C)(C)C)cc2)c(OC)cc1NC(=O)CN1CCCCC1,0.98% (inactive)
12,Cc1sc2nc(CN(C(=O)NC3CCCCC3)C3CCCC3)[nH]c(=O)c2c1C,13.8% (inactive)
13,Cc1cc(Nc2ccccc2)c2c([N+](=O)[O-])ccc(C)c2n1,-0.97% (inactive)
14,O=Cc1ccc2noc(-c3ccc(Cl)cc3)c2c1,20.9% (inactive)
15,Cc1nn(-c2ccccn2)c2c1-c1nc(N3CCOCC3)ncc1CC2,5.91% (inactive)
16,CC(C)N1C(=O)NC(=O)C2(Cc3cc([N+](=O)[O-])ccc3N(C)C2c2ccccc2)C1=O (stereo not drawn),-12% (inactive)
17,CN(C)c1nc(NCc2ccccc2)nc(N/N=C/c2ccc3c(c2)OCO3)n1,22.3% (inactive)
18,CCCCn1c(N)c(N(CC(C)C)C(=O)c2oc3c(Cl)cccc3c2C)c(=O)[nH]c1=O,2.95% (inactive)
19,OCCN(/C=N/c1nc(-c2ccc(Br)cc2)cs1)CCO,9.76% (inactive)
20,CC(C)(C)n1c(O)c(C=Nc2ccc3c(c2)CCC3)c(=O)[nH]c1=O,-1.75% (inactive)
21,CCOC(=O)c1c(/N=C/N(C)C)sc(/C=N/Nc2ccccc2)c1-c1ccccc1Cl,25.8% (inactive)
22,COCCn1c(-c2ccc(OC(F)(F)C(F)C(F)(F)F)cc2)nc2c1c(=O)[nH]c(=O)n2CC(C)C (stereo not drawn),4.24% (inactive)

row,Compound,inhibition
1,N#CCCn1cc(/C=C2\NC(=S)N(c3ccccc3)C2=O)c(-c2ccc(-c3ccccc3)cc2)n1,3.09% (inactive)
2,COc1ccccc1N1C(=O)NC(=O)/C(=C/c2ccc([N+](=O)[O-])s2)C1=O,-5.18% (inactive)
3,CN1/C(=N\O)c2cccc3cccc1c23,10.6% (inactive)
4,Cc1cc(OCc2nc3ccccc3s2)ccc1N,7.73% (inactive)
5,Cc1cc(O)c(/C=N/Nc2cccc(Cl)c2)c(=O)o1,5.78% (inactive)
6,COc1ccc(-c2c(-c3cc(OC)cc(OC)c3)n(C)c3ccc(-c4ccn[nH]4)cc23)cc1,7.87% (inactive)
7,Nc1ccc(N=Nc2ccccc2)c(N)n1,13.5% (inactive)
8,CC(=O)/C(=C\Nc1ccc(OCc2ccccc2)cc1)c1ccccc1,-1.34% (inactive)
9,CCC(C)OC(=O)C(C)Oc1ccc(-c2ccccc2)cc1 (stereo not drawn),6.06% (inactive)
10,CC(=O)c1cccc(Nc2nc(-c3cccnc3)cs2)c1,2.69% (inactive)
11,O=c1[nH][nH]c(-c2ccccc2O)c1C(C[N+](=O)[O-])c1cccc(Cl)c1 (stereo not drawn),2.82% (inactive)
12,COc1cc2[nH]c(Cl)c([N+](=O)[O-])c2cc1OC,1.76% (inactive)
13,C#CCOC(=O)/C(=C/c1ccc(F)cc1)NC(C)=O,5.26% (inactive)
14,CN1[C@@H]2CC[C@H]1CC(OC(=O)[C@H](CO)c1ccccc1)C2 (stereo partly drawn),1.31% (inactive)
15,CCOc1cc(/C=N\NC(=O)Cn2nc([N+](=O)[O-])cc2C)ccc1OCc1cccc2ccccc12,0.56% (inactive)
16,N#CC1=C(N)NC(SCC(=O)c2ccccc2)=C(C#N)C12CCCC2,-2.36% (inactive)
17,CCOc1ccc2nc(/N=C/c3nc(-c4ccccc4)oc3O)sc2c1,0.07% (inactive)
18,COc1ccccc1/C=N/NC(=O)NC12CC3CC(CC(C3)C1)C2,1.84% (inactive)
19,Nc1ccc(OCc2ccco2)cc1,-7.58% (inactive)
20,Nc1cnc(-c2ccccc2)nc1Cl,-1.81% (inactive)
21,Cc1ccc(-c2ccc(/C=N/c3ncn[nH]3)o2)cc1Cl,2.85% (inactive)
22,COc1ccc(-c2nc(C#N)c(N3CCc4ccccc4C3)o2)cc1OC,4.49% (inactive)

row,Compound,inhibition
1,COc1ccc(NC(=O)C(=O)NCC(c2ccco2)N2CCc3ccccc3C2)cc1 (stereo not drawn),-1.43% (inactive)
2,C=CCOc1ccc(/C=N/O)cc1Cl,-31.2% (inactive)
3,Cc1ccccc1C1C(C#N)=C2N=C(N)c3c(sc4c3CCCCC4)N2C2=C1C(=O)CC(C)(C)C2 (stereo not drawn),0.66% (inactive)
4,C[C@]12CCC(=O)C[C@@H]1CC[C@@H]1[C@@H]2CC[C@]2(C)C=CC[C@@H]12,0.91% (inactive)
5,Cn1c(=S)c2[nH]c(SCCN3CCCC3)nc2n(C)c1=O,9.66% (inactive)
6,CCOC(=O)c1ccc(N=C(CC)c2c(O)n(C)c(=O)n(C)c2=O)cc1,8.56% (inactive)
7,CCCN(CC1CC1)C(=O)COC(=O)c1ccc2c(c1)C(=O)N(c1ccc(OCC)cc1)C2=O,19.1% (inactive)
8,CN(C(=O)COC(=O)/C=C/c1ccc(Cl)c(Cl)c1)c1c(N)n(Cc2ccccc2)c(=O)[nH]c1=O,-3.74% (inactive)
9,C=CCOc1ccc(/C=C/C(=O)OCC(=O)NCC2CCCO2)cc1 (stereo not drawn),1.65% (inactive)
10,CC(C)c1ccc(-c2nn(-c3ccccc3)cc2C(=O)NCC2CCCO2)cc1 (stereo not drawn),0.34% (inactive)
11,O=S(=O)(c1ccc(Cl)cc1)N1CCC(n2cnc3cc(C(F)(F)F)ccc32)CC1,-5.67% (inactive)
12,O=C1NC(=Nc2ccccc2)S/C1=C\C=C\c1ccco1,-1.01% (inactive)
13,CCCC(O)(CCC)C(=O)NNc1ccc(C)cc1,0.93% (inactive)
14,CC(=O)N1C(Nc2ccc(Cl)cc2)CCN1c1ccccc1 (stereo not drawn),1.97% (inactive)
15,CCOc1ccc(N=CNc2ccc(OCC)cc2)cc1,4.25% (inactive)
16,Cc1ccc(C(=O)Nc2ccc3c4c(cccc24)CC3)cc1[N+](=O)[O-],-1.35% (inactive)
17,CCn1c(SCC(=O)Nc2nc3ccc(C)cc3s2)nc2c(c1=O)SC(C)C2 (stereo not drawn),5.17% (inactive)
18,Cc1cc(NC(=O)CCN2C(=O)C3C4C=CC(C4)C3C2=O)ccc1Br (stereo not drawn),-2.08% (inactive)
19,Cc1ccc(-c2ccc(=O)n(CC(=O)N3CCN(c4cc(Cl)ccc4C)CC3)n2)cc1,7.68% (inactive)
20,CCOC(=O)c1ccc(N=Cc2c(O)c3ccccc3oc2=O)cc1,0.57% (inactive)
21,O=C(CCC1CCCC1)c1c(O)c2ccccc2oc1=O,0.56% (inactive)
22,CCCCCCCCCCC[C@@H](C[C@@H]1OC(=O)[C@H]1CCCCCC)OC(=O)[C@H](CC(C)C)NC=O,-2.49% (inactive)

row,Compound,inhibition
1,COc1cccc(/C=C/c2nc(C#N)c(NCC(C)C)o2)c1,5.57% (inactive)
2,O=C(O)Cc1c[nH]c2ccc(O)cc12,5.07% (inactive)
3,O=C1C(c2ccccc2)=[N+]([O-])c2ccccc21,13.8% (inactive)
4,O=C1C(=O)c2ccccc2C(O)=C1C1CCC(c2ccc(Cl)cc2)CC1 (stereo not drawn),3.58% (inactive)
5,COc1ccc(N=C/C=C2/C=C(c3ccccc3)OC(C)(C)O2)cc1,-15.1% (inactive)
6,CCCCOC(=O)c1ccc(O)cc1,2.54% (inactive)
7,CCOc1ccc(/C=C/C2=Cc3c(sc(NC(=O)CSc4n[nH]c(N)n4)c3C#N)C(C)(C)C2)cc1,4.45% (inactive)
8,Cc1ccc(C(=O)COC(=O)C2CC(=O)N(c3nc(-c4ccccc4)cs3)C2)cc1C (stereo not drawn),4.55% (inactive)
9,Cc1cc(C)n2[nH]c(=O)c(N=Nc3cccc(C(F)(F)F)c3)c2n1,13.8% (inactive)
10,Cc1[nH]n(-c2ccccc2)c(=S)c1C=NCCCN=Cc1c(C)[nH]n(-c2ccccc2)c1=S,-3.3% (inactive)
11,O=c1ccn(-c2ccccc2)[nH]1,-5.26% (inactive)
12,Cc1c(O)c(=O)n(-c2ccccc2)n1C,-11.3% (inactive)
13,O=C(OCC(=O)C12CC3CC(CC(C3)C1)C2)c1ccc(O)cc1O,-5.85% (inactive)
14,CC(=O)NC1C(c2nc3ccccc3s2)=C(c2ccccc2)C(=O)N1c1ccc(C)cc1 (stereo not drawn),-15.8% (inactive)
15,CCc1ccc(N=CC23c4ccccc4C(c4ccccc42)C2C(=O)N(c4ccc(OC)cc4)C(=O)C23)cc1 (stereo not drawn),-0.01% (inactive)
16,COc1ccc(NCc2n[nH]nc2-c2ccccc2)cc1Cl,-3.72% (inactive)
17,C=CCSc1n[nH]c(-c2ccc(OCCCC)cc2)n1,10.5% (inactive)
18,O=C(O)C1CC=CCC1C(=O)NNc1ccccc1 (stereo not drawn),-1.55% (inactive)
19,CCOP(=O)(OCC)/C(=C/N1CCCCC1)NC(=O)c1ccccc1,0.96% (inactive)
20,CCOc1cc(C(=O)OCc2ccc(C(=O)OC)o2)cc(Br)c1OC,0.05% (inactive)
